# Results filed as inconclusive are left out. Calls of active or inactive are those of the source. Calls follow the shape of the dose curve; as a rule, active = well fitted cell-killing curve with a large enough effect; inconclusive = small, poorly fitted or top-dose-only effect, or effect the other way; inactive = no such curve, though single readings can be large or run the other way.
# Assay: Quantitative High-Throughput drug screen in 47 multiple myeloma cell lines against the NCATS MIPE library collection: H1112_PLB cell viability assay (AID 1918967; also: nearly all actives have a fitted effect of over 30% in size)
# Details: H1112 myeloma cells viability, ATP luminescence, 48 h; series mostly up to 45.8 µM; viability: at the top concentration
# Outline: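 Primary qHTS used for cherry-picking: cells at 500/well, library compounds for 48 h (37C, 5% CO2), luminescent ATP assay.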
# Potency is read from the fitted curve at half-maximal effect.
SMILES,Potency,viability
CN(C)CC[C@H](CSc1ccccc1)Nc1ccc(S(=O)(=O)NC(=O)c2ccc(N3CCN(Cc4ccccc4-c4ccc(Cl)cc4)CC3)cc2)cc1[N+](=O)[O-],0.0743 µM (active),–
O=c1[nH]c(=O)n([C@H]2C[C@@H](O)[C@@H](CO)O2)cc1C(F)(F)F,5.26 µM (active),–
CCOC(=O)N1CCN([N+]([O-])=NOc2cc(ON=[N+]([O-])N3CCN(C(=O)OCC)CC3)c([N+](=O)[O-])cc2[N+](=O)[O-])CC1,5.9 µM (active),–
O=C(CC12CC3CC(CC(C3)C1)C2)Nc1cccc2nc(NCCNCCO)ccc12,7.43 µM (active),–
COc1ccc(-c2oc3c(CC=C(C)C)c(O)cc(O)c3c(=O)c2O)cc1,16.6 µM (active),–
N#CC(c1ccnc(NCCc2cccnc2)n1)c1nc2ccccc2s1 (configuration not stated),18.7 µM (active),–
CN[C@@H]1CN(c2ccc3c(=O)c(C(=O)O)cn(-c4nccs4)c3n2)C[C@@H]1OC,12.9 µM (active),–
CCC(C)SSc1ncc[nH]1 (configuration not stated),5.26 µM (active),–
CCOC(=O)c1c(CSc2ccccc2)n(C)c2cc(Br)c(O)c(CN(C)C)c12,6.62 µM (active),–
C[C@@H]1O[C@@H](O[C@H]2CC[C@@]3(C)[C@H](CC[C@@H]4[C@H]3C[C@@H](O)[C@]3(C)[C@@H](C5=CC(=O)OC5)CC[C@]43O)C2)C[C@H](O)[C@@H]1O[C@H]1C[C@H](O)[C@H](O[C@H]2C[C@H](O)[C@@H](O)[C@@H](C)O2)[C@H](C)O1 (stereo in doubt),0.34 µM (active),–
CNC1CCC(N(Cc2cccc(-c3ccncc3)c2)C(=O)c2sc3ccccc3c2Cl)CC1 (configuration not stated),14.8 µM (active),–
NS(=O)(=O)c1cc(Cl)c(Cl)c(S(N)(=O)=O)c1,–,100% (inactive)
CC[C@H](C)C(=O)O[C@H]1C[C@H](O)C=C2C=C[C@H](C)[C@H](CC[C@@H](O)C[C@@H](O)CC(=O)O)[C@H]21,–,96.7% (inactive)
CC[C@H](NC(=O)[C@H](C)NC)C(=O)N1C[C@@H](O)C[C@H]1Cc1c(-c2[nH]c3cc(F)ccc3c2C[C@H]2C[C@H](O)CN2C(=O)[C@H](CC)NC(=O)[C@H](C)NC)[nH]c2cc(F)ccc12,11.8 µM (active),–
NC1(C(=O)N[C@@H](CCO)c2ccc(Cl)cc2)CCN(c2ncnc3[nH]ccc23)CC1,7.43 µM (active),–
N#CC(c1ccc(Cl)cc1)c1c(Cl)cc(-n2ncc(=O)[nH]c2=O)cc1Cl (configuration not stated),20.9 µM (active),–

SMILES,Potency,viability
CCc1cc(-c2n[nH]c(C)c2-c2ccc3c(c2)OCCO3)c(O)cc1O,8.33 µM (active),–
Cc1cn([C@@H]2C[C@@H](O)[C@H](CO)O2)c(=O)[nH]c1=O,–,106% (inactive)
Cc1ccc(NC(=O)Nc2cc(C(F)(F)F)ccc2F)cc1Nc1ccc2c(c1)NC(=O)C2=Cc1ccc[nH]1,11.8 µM (active),–
CC(C)(C)c1nc(-c2cccc(NS(=O)(=O)c3c(F)cccc3F)c2F)c(-c2ccnc(N)n2)s1,8.33 µM (active),–
O=S(=O)(NCCNCC=Cc1ccc(Br)cc1)c1cccc2cnccc12,14.8 µM (active),–
CN[C@@H](C)[C@H]1[C@H](O)C[C@@]2(C)[C@@H]3CC[C@H]4C(C)(C)[C@@H](NC)CC[C@@]45C[C@@]35CC[C@]12C,–,87.2% (inactive)
COC(=O)Nc1ccc(-c2nc(N3CCOCC3)c3cnn(C4CCN(C(=O)OC)CC4)c3n2)cc1,0.0662 µM (active),–
CC[C@H](C=C[C@@H](C)[C@H]1CC[C@H]2[C@@H]3CC=C4C[C@@H](O)CC[C@]4(C)[C@@H]3CC[C@]12C)C(C)C,–,92.9% [at 23.2 µM] (inactive)
COc1c(C)cnc(Cn2cnc3c(Cl)nc(N)nc32)c1C,0.132 µM (active),–
C[C@@H]1C[C@H]2[C@@H]3CCC4=CC(=O)C=C[C@]4(C)[C@@]3(F)[C@@H](O)C[C@]2(C)[C@@]1(O)C(=O)CO,–,136% (inactive)
CC(C)n1c(C=C[C@H](O)C[C@H](O)CC(=O)O)c(-c2ccc(F)cc2)c2ccccc21,16.6 µM (active),–
O=C1CCCC(=O)C1C(=O)c1ccc(C(F)(F)F)cc1[N+](=O)[O-],–,112% (inactive)
Cc1ccc(NC(=O)c2cccc(N(C)C)c2)cc1NC(=O)c1ccc(O)cc1,0.166 µM (active),–
C=C1[C@H](n2cnc3c(=O)[nH]c(N)nc32)C[C@H](O)[C@H]1CO,11.8 µM (active),–
Cc1nc(NC(=O)N2CCC[C@@H]2C(N)=O)sc1-c1csc(C(C)(C)C)n1,2.09 µM (active),–
CNC(=O)c1ccc2c(C(=Nc3cccc(CN(C)C)c3)c3ccccc3)c(O)[nH]c2c1,14.8 µM (active),–

# Reference: PubChem BioAssay (NCATS)
